In the supplement of paper PMC13380429:

Assays:
[1] = tested on: Vero E6 infected with SARS-CoV-2; test: morphology score (similarity to uninfected cells); higher = more like uninfected cells; conditions: 24 h
[2] = tested on: Vero E6 infected with SARS-CoV-2; test: SARS-CoV-2 infection rate relative to infected DMSO; higher = more infection, active = 60 or less; conditions: 24 h

SMILES	morphology score [1]	SARS-CoV-2 infection rate [2]
CC1=C(/C=C/C(=C/C=C/C(C)=C/C(=O)O)c2ccc(C)cc2)C(C)(C)CCC1 (10 µM)	0.171	106% (inactive)
CC(C)[C@H](CO)Nc1nc(Nc2ccc(C(=O)O)c(Cl)c2)c2ncn(C(C)C)c2n1 [purvalanol-B] (10 µM)	-0.00736	101% (inactive)
CC(C)(C)n1nc(-c2cccc3ccccc23)c2c(N)ncnc21 [1-naphthyl-PP1] (0.833333 µM)	0.129	96.5% (inactive)
CC#CC(=O)N1CC[C@@H](n2c(=O)n(-c3ccc(Oc4ccccc4)cc3)c3c(N)ncnc32)C1 (0.833333 µM)	-0.0591	90% (inactive)
CC(=O)N(O)[C@@H]1c2cc(C#N)ccc2OC(C)(C)[C@H]1O (10 µM)	0.477	59% (active)
O=c1ccn([C@@H]2O[C@H](COP(=O)(O)OP(=O)(O)OP(=O)(O)O)[C@@H](O)[C@H]2O)c(=O)[nH]1 (10 µM)	0.267	97% (inactive)
CCn1c2ccccc2c2cc(CNC)ccc21 (10 µM)	0.514	56% (active)
CCc1cc(O)c(Oc2ccc(C(N)=O)cc2F)cc1F (10 µM)	0.0909	95.5% (inactive)
CC(=O)N[C@H]1[C@H]([C@H](O)[C@H](O)CO)OC(O)(C(=O)O)C[C@@H]1O (mixture of isomers) [aceneuramic-acid] (10 µM)	0.0132	104% (inactive)
CC(C)Oc1cccc(-n2c(CCc3c[nH]c4ccc(Br)cc34)nc3ccccc3c2=O)c1 (10 µM)	0.149	93% (inactive)
O=C1[C@H](CC[C@H](O)c2ccc(F)cc2)[C@@H](c2ccc(O)cc2)N1c1ccc(F)cc1 [ezetimibe] (10 µM)	0.142	110% (inactive)
O=C(NC1CCNCC1)c1n[nH]cc1NC(=O)c1c(Cl)cccc1Cl (10 µM)	-0.285	109% (inactive)
COC(=O)c1ccc(N2CCN(C)CC2)c(NC(=O)c2cccc(OC)c2)c1 (10 µM)	0.142	105% (inactive)
N=C(NCCC[C@H](N)C(=O)O)N[N+](=O)[O-] [NG-nitro-arginine] (10 µM)	-0.0213	108% (inactive)
c1ccc2c(CC3=NCCN3)cccc2c1 [naphazoline] (10 µM)	0.146	99% (inactive)
Cc1cccc(C)c1-n1c(=O)c2cnc(Nc3ccc(N4CCN(C)CC4)cc3)nc2n2c3ccccc3nc12 (0.833333 µM)	-0.0551	104% (inactive)
CCO[C@H]1O[C@@H]2O[C@@]3(C)CC[C@H]4[C@H](C)CC[C@@H]([C@H]1C)[C@@]24OO3 [artemotil] (10 µM)	-0.085	113% (inactive)
C/C(=C\c1csc(C)n1)[C@@H]1C[C@@H]2O[C@]2(C)CCC[C@H](C)[C@H](O)[C@@H](C)C(=O)C(C)(C)[C@@H](O)CC(=O)O1 [epothilone-B] (0.833333 µM)	0.00236	115% (inactive)
CCC(CC)(NC(=O)C(C)C)C(=O)N[C@@H](CCCNC(=N)N)C(=O)NC1(C(=O)NC(c2ccc(F)cc2)c2ccc(F)cc2)CCCC1 (10 µM)	-0.044	116% (inactive)
O=C(O)C(O)Cc1ccc(O)c(O)c1 (stereo not given) [sodium-danshensu] (10 µM)	0.114	106% (inactive)

SMILES	morphology score [1]	SARS-CoV-2 infection rate [2]
CCCCC(=O)O[C@]1(C(=O)CO)[C@@H](C)C[C@H]2[C@@H]3CCC4=CC(=O)C=C[C@]4(C)[C@@]3(F)[C@@H](O)C[C@@]21C (10 µM)	-0.0636	112% (inactive)
O=S(=O)(O)c1ccc2[nH]c(-c3ccccc3)nc2c1 [phenylbenzimidazole-sulfonic-acid] (10 µM)	0.087	104% (inactive)
O[C@H]1CC[C@H](Nc2ncc3nc(Nc4c(F)cc(F)cc4F)n([C@H]4CCOC4)c3n2)CC1 (0.833333 µM)	0.103	101% (inactive)
CC(CNS(=O)(=O)C(C)C)c1ccc(-c2ccc(C#N)cc2)cc1 (stereo not given) (10 µM)	-0.219	114% (inactive)
CNC(=O)c1cc(Oc2ccc(NC(=O)Nc3ccc(Cl)c(C(F)(F)F)c3)c(F)c2)ccn1 [regorafenib] (0.833333 µM)	0.0372	110% (inactive)
O=C1CCCCCCCCCCCCCCO1 [oxacyclohexadecan-2-one] (10 µM)	-0.0503	106% (inactive)
CS(=O)(=O)Nc1c(O)ccc2c1CCC[C@H]2C1=NCCN1 (10 µM)	0.0346	110% (inactive)
NNC(=O)CSc1nc2scc(-c3ccccc3)c2c(=O)n1-c1ccccc1 (10 µM)	-0.0192	99.5% (inactive)
CN=c1nc(-c2ccccc2)n(-c2ccccc2)s1 (10 µM)	-0.0414	97.5% (inactive)
O=C(C[S+]([O-])Cc1ccco1)NC/C=C\COc1cc(CN2CCCCC2)ccn1 (stereo not given) [lafutidine] (10 µM)	0.0534	94% (inactive)
O=C(O)Cc1ccccc1Nc1c(Cl)cccc1Cl [diclofenac] (10 µM)	-0.00811	106% (inactive)
COC(=O)N[C@H](C(=O)N1CCC[C@H]1c1nc(-c2ccc3c(c2)O[C@@H](c2ccccc2)n2c-3cc3cc(-c4c[nH]c([C@@H]5CCCN5C(=O)[C@@H](NC(=O)OC)C(C)C)n4)ccc32)c[nH]1)C(C)C [elbasvir] (10 µM)	-0.17	120% (inactive)
CCCNC(C)(C)COC(=O)c1ccccc1 [meprylcaine] (10 µM)	0.0721	102% (inactive)
NC(=O)c1ccccc1O [salicylamide] (10 µM)	-0.114	102% (inactive)
NC(=O)CN1C=CCC(C(N)=O)=C1 [caricotamide] (10 µM)	0.109	106% (inactive)
Cc1cc(C)nc(NS(=O)(=O)c2ccc(N)cc2)n1 [sulfamethazine] (10 µM)	0.0855	111% (inactive)
Clc1ccc(C(Cn2ccnc2)OCc2ccc(Sc3ccccc3)cc2)c(Cl)c1 (stereo not given) [fenticonazole] (10 µM)	-0.0119	114% (inactive)
NC(=O)NCCC[C@H](N)C(=O)O [L-citrulline] (10 µM)	0.035	112% (inactive)
NC(=O)C1=CN([C@@H]2O[C@H](COP(=O)(O)OP(=O)(O)OC[C@H]3O[C@@H](n4cnc5c(N)ncnc54)[C@H](OP(=O)(O)O)[C@@H]3O)[C@@H](O)[C@H]2O)C=CC1 (10 µM)	-0.0816	106% (inactive)
COc1ccc2c(c1OC)C(=O)O[C@@H]2[C@H]1c2c(cc3c(c2OC)OCO3)CCN1C [noscapine] (10 µM)	-0.105	104% (inactive)

SMILES	morphology score [1]	SARS-CoV-2 infection rate [2]
O=c1[nH]c2ccccc2n1CCCN1CCC(n2c(=O)[nH]c3cc(Cl)ccc32)CC1 [domperidone] (10 µM)	0.00154	110% (inactive)
Cc1ccc(Cl)cc1N(CC(=O)Nc1c(F)cccc1F)S(C)(=O)=O (10 µM)	0.0341	113% (inactive)
CCCCOc1cc(CC2CNC(=O)N2)ccc1OC (stereo not given) (10 µM)	0.429	86% (inactive)
O=S(=O)(O)Oc1ccc(C(c2ccc(OS(=O)(=O)O)cc2)c2ccccn2)cc1 [sodium-picosulfate] (10 µM)	0.154	101% (inactive)
C[C@]12CC[C@@H]3c4ccc(O)cc4CC[C@H]3[C@@H]1CC[C@@H]2O [estradiol] (10 µM)	-0.0909	116% (inactive)
COc1cccc(-c2cc(F)ccc2[C@H]2Cc3nc(N)nc(C)c3C(=O)N2)n1 (0.833333 µM)	0.125	99% (inactive)
O=C(/C=C/c1ccc(O)cc1)c1ccc(O)cc1O [isoliquiritigenin] (10 µM)	0.403	103% (inactive)
COc1cc2ncnc(Sc3nnc(C)s3)c2cc1OC (10 µM)	0.403	102% (inactive)
COC1CCN(C(=O)c2cc(Cc3n[nH]c(=O)c4ccccc34)ccc2F)CC1 (10 µM)	0.118	103% (inactive)
CN1CCN(c2ncc(-c3cc(Cl)cc(Cl)c3Cl)c(N)n2)CC1 [sipatrigine] (10 µM)	0.204	82% (inactive)
O=C(O)CNC(=O)c1nc(Cl)c2ccccc2c1O (10 µM)	0.17	102% (inactive)
CCNC1=Nc2ccc(Cl)cc2C(C)(c2ccccc2)O1 (stereo not given) [etifoxine] (10 µM)	0.159	106% (inactive)
CCCN(C/C=C/I)C1CCc2cccc(O)c2C1 (stereo not given) [8-hydroxy-PIPAT] (10 µM)	-0.0478	106% (inactive)
C[C@]12C[C@H](O)[C@H]3[C@@H](CCC4=CC(=O)CC[C@@]43C)[C@@H]1CC[C@@H]2C(=O)CO [corticosterone] (10 µM)	0.0999	110% (inactive)
CCS(=O)(=O)N1CCC[C@@H]2CN3CCc4cc(OC)ccc4[C@@H]3C[C@@H]21 (10 µM)	0.0669	102% (inactive)
N=C1N[C@H]2[C@H](CS[C@H]2CCCCC(=O)O)N1 [2-iminobiotin] (10 µM)	0.0808	99% (inactive)
CC1(C)CC(=O)C(C2C3=C(CC(C)(C)CC3=O)Oc3ccccc32)C(=O)C1 (stereo not given) (10 µM)	0.28	98% (inactive)
N[C@H]1C[C@@H]1c1ccccc1 (racemic) [tranylcypromine] (10 µM)	0.0679	114% (inactive)
CO/N=C1\CN(c2nc3c(cc2F)c(=O)c(C(=O)O)cn3C2CC2)CC1CN (stereo not given) [gemifloxacin] (10 µM)	0.163	91.5% (inactive)
O=P(O)(O)C(Cl)(Cl)P(=O)(O)O [clodronic-acid] (10 µM)	-0.00847	92% (inactive)
